Inconclusive results are not listed. The source made the active and inactive calls. Unless noted, calls come from the whole dose curve.
Tests used:
[1] = biological target: Estrogen receptor (Homo sapiens) (UniProt P03372); test: qHTS assay to identify small molecule agonists of the estrogen receptor alpha (ER-alpha) signaling pathway in the presence of an antagonist (AID 1259383); note: top concentration of the series differs between compounds; nearly all actives have a fitted effect of over 15% in size
How it was run: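 Luciferase luminescence (ONE-Glo, 30min at room temperature) measured in VM7Luc4E2 cells after 22hr compound exposure at 15 concentrations, with 10.0nM ICI-182,780 final present; cells express endogenous ER-alpha and carry four EREs upstream of luciferase.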

[2] = qHTS assay to identify small molecule agonists or antagonists of the thyroid stimulating hormone receptor (TSHR) signaling pathway - wild type cell line counter screen (AID 1259384)
How it was run: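 Wild-type HEK293 cells were plated 18 h at 37 C/5% CO2, pin-dosed with compound plus Ro20-1724 medium, held 30 min at room temperature, then given cAMP-d2 and anti-cAMP-cryptate; fluorescence was read after 1 h. Fifteen concentrations, triplicate.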

[3] = biological target: Thyrotropin receptor (Homo sapiens) (UniProt P16473); test: qHTS assay to identify small molecule antagonists of the thyroid stimulating hormone receptor (TSHR) signaling pathway (AID 1259385); note: nearly all actives have a fitted effect of over 20% in size
How it was run: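 TSHR-HEK293 cells were plated and held 18 h at 37C/5% CO2, then given compound plus Ro20-1724 and stimulated with TSH at 1.5 ng/mL final. After 30 min at room temperature, cAMP was detected with cAMP-d2/anti-cAMP-cryptate (1 h) by fluorescence.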

[4] = qHTS assay to identify small molecule agonists of the estrogen receptor alpha (ER-alpha) signaling pathway in the presence of an antagonist - cell viability counter screen (AID 1259386; active = well fitted curve in the direction sought with a large enough effect in the repeat runs; an effect the other way counts as inactive or inconclusive;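 note: series mostly up to about 92 µM; cells exposed to compounds for 22 h at 37 °C before the viability read; nearly all actives have a fitted effect of over 30% in size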)
How it was run: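 Read-out: CellTiter-Fluor fluorescence after 1hr reagent incubation, measured in the same wells as the luciferase readout. VM7Luc4E2 cells were exposed to 15 compound concentrations with 10.0nM ICI-182,780 for 22hr at 37C.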

[5] = biological target: Progesterone receptor (Homo sapiens) (UniProt P06401); test: qHTS assay to identify small molecule antagonists of the progesterone receptor (PR) signaling pathway (AID 1346795; active = well fitted inhibition curve with a large enough effect in the signal ratio in the repeat runs, not every such curve was filed as active; the % refers to the signal ratio; note: potency is the fitted concentration of half-maximal effect)
How it was run: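 Fluorescence intensity measured 2 hr after adding beta-lactamase FRET substrate to PR-UAS-bla HEK293T cells that had been co-treated 16 hr with compound and 1 nM R5020 (final concentration) in 2% charcoal-stripped FBS.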

[6] = qHTS assay to identify small molecule antagonists of the progesterone receptor (PR) signaling pathway - cell viability counter screen (AID 1346798; active = well fitted curve in the direction sought with a large enough effect in the repeat runs; an effect the other way counts as inactive or inconclusive; note: nearly all actives have a fitted effect of over 50% in size; note: potency is the fitted concentration of half-maximal effect; for activity change, negative = cytotoxicity: series mostly up to about 92 µM)
How it was run: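 CellTiter-Glo luminescence; PR-UAS-bla HEK293T, 3,000 cells/well; compound + R5020, 16 hr, 37C/5% CO2; 30 min RT before read.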

[7] = qHTS assay to identify small molecule agonists of the progesterone receptor (PR) signaling pathway - cell viability counter screen (AID 1346799); note: nearly all actives have a fitted effect of over 45% in size
How it was run: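 In parallel with the beta-lactamase readout, cytotoxicity toward PR-UAS-bla HEK293T cells was measured by CellTiter-Glo luminescence following 16 hr compound incubation in 2% charcoal-stripped FBS medium.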

[8] = qHTS assay to identify small molecule antagonists of the estrogen receptor beta (ER-beta) signaling pathway - cell viability counter screen (AID 1259382; active = well fitted curve in the direction sought with a large enough effect in the repeat runs; an effect the other way counts as inactive or inconclusive;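 note: HEK293T cells carrying ER-beta-UAS-bla reporter stimulated with estradiol; series mostly up to about 92 µM; nearly all actives have a fitted effect of over 55% in size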)
How it was run: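 Luminescent ATP read-out (CellTiter-Glo, 30 min, RT) taken in the same wells as the bla reporter assay. HEK293T ER-beta-UAS-bla cells in 2% charcoal-stripped FBS were exposed to compounds with 1nM E2 for 16 hr at 37C.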

[9] = biological target: Progesterone receptor (Homo sapiens) (UniProt P06401); test: qHTS assay to identify small molecule agonists of the progesterone receptor (PR) signaling pathway (AID 1346784); note: nearly all actives have a fitted effect of over 30% in size; note: potency is the fitted concentration of half-maximal effect
How it was run: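 Fluorescence from LiveBLAzer B/G FRET substrate cleavage (2 hr, RT) reported PR activation in PR-UAS-bla HEK 293T cells treated 16 hr at 37C/5% CO2 with compounds; medium contained 2% charcoal-stripped FBS.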
% is set by controls: 0 for no effect and ±100 for the full control effect.

Thyrotropin receptor (Homo sapiens), sequence (P16473 whole entry, looked up): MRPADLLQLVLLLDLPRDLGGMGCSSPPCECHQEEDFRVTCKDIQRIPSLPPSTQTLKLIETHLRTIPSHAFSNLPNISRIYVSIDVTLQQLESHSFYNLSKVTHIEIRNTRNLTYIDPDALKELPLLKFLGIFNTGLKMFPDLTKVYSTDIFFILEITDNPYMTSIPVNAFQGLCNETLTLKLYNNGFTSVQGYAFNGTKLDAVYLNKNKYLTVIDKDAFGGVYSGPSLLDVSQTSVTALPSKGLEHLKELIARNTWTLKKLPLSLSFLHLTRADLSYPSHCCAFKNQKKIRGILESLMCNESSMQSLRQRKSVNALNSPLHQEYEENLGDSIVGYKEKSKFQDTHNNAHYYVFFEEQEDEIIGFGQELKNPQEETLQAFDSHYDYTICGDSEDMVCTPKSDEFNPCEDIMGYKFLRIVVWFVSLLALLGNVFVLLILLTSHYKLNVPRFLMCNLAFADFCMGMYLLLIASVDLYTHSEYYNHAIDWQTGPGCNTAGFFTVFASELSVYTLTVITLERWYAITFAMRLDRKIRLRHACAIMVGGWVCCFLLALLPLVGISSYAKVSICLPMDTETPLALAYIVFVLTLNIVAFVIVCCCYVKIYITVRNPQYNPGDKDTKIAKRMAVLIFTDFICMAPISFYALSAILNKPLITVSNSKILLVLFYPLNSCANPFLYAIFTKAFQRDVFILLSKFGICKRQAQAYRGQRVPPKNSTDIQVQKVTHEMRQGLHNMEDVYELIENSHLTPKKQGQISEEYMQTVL
Estrogen receptor (Homo sapiens), sequence (P03372 whole entry, looked up): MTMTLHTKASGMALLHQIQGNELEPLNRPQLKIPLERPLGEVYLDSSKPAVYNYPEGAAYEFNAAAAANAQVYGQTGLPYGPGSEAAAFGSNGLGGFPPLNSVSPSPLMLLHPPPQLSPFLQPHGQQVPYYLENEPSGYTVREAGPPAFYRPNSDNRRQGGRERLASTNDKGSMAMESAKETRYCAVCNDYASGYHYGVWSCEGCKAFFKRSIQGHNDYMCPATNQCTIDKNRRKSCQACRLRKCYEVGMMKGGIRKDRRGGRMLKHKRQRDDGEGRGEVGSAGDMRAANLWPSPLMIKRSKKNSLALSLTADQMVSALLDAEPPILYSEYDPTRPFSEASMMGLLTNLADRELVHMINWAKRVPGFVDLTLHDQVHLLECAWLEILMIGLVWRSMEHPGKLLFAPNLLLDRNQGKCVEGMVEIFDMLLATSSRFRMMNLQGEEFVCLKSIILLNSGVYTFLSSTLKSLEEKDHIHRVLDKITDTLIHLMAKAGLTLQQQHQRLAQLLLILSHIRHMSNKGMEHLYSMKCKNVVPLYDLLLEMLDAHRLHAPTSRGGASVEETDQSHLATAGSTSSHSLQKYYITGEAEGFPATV
Progesterone receptor (Homo sapiens), sequence (P06401 whole entry, looked up): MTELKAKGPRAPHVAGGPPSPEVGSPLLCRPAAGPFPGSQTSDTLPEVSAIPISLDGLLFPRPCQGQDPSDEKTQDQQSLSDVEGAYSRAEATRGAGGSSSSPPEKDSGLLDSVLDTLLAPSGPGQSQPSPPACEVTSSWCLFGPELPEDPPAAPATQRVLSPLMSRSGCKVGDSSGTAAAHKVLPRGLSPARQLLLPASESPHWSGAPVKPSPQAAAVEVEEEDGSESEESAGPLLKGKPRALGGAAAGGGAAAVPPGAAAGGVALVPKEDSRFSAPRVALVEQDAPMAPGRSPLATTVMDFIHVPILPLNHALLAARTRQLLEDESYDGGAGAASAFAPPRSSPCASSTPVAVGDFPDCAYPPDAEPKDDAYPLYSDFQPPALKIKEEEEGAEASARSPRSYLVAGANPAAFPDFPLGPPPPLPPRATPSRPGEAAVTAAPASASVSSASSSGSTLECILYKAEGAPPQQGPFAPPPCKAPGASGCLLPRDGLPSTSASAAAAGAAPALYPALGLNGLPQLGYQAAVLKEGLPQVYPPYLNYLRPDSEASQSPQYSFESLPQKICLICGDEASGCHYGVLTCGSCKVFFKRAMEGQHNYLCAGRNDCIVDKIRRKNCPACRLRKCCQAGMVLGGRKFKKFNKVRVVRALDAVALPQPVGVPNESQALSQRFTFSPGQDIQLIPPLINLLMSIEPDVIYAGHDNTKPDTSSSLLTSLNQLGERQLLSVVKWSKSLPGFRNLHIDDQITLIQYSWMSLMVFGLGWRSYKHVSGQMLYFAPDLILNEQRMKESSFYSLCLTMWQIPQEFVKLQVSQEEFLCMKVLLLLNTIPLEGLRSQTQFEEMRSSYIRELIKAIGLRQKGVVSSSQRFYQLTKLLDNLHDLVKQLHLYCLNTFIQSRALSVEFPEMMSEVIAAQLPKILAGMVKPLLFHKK

CCCCCCCCCCCCOC(C)=O
inactive: outcome [1] | outcome [2] | outcome [3] | Potency [4] | Potency [5] | Potency [6] | Potency [7]

COCCOCCOCCOC
inactive: outcome [8] | Potency [4] | Potency [5] | Potency [6] | Potency [7]

CCN(CCO)c1cccc(C)c1
inactive: outcome [1] | outcome [3] | Potency [4] | Potency [9]

O=CO
active: Potency [9] 2.51 µM
inactive: activity change, negative = cytotoxicity [8] 7.25% [at 8.39 µM] | activity change, negative = cytotoxicity [4] -5.19% [at 8.39 µM] | activity change, negative = inhibition [5] 8.24% [at 8.39 µM] | activity change, negative = cytotoxicity [6] 2.97% [at 8.39 µM] | activity change, negative = cytotoxicity [7] 21.2% [at 8.39 µM]

CCCCC(CC)C(=O)OC(C)C (centres undefined)
inactive: outcome [8] | Potency [4] | Potency [9] | Potency [5] | Potency [6] | Potency [7]

Cc1cccc(NC(=S)N(C)C)c1
active: Potency [6] 30.6 µM
inactive: outcome [2] | outcome [3] | Potency [4] | Potency [7]

CNC(=O)C(c1ccccc1)c1ccccc1
inactive: outcome [1] | outcome [2] | outcome [3] | Potency [4] | Potency [9] | Potency [7]

C=CCOCC(CO)(COCC=C)COCC=C
inactive: outcome [1] | Potency [4] | Potency [9] | Potency [5] | Potency [6] | Potency [7]

Oc1ccccc1Cc1ccccc1O
inactive: outcome [1] | outcome [2] | Potency [4]
active: Potency [5] 27.3 µM

CNCc1ccccc1
inactive: Potency [4] | Potency [9] | Potency [5] | Potency [7]

O=[Si]=O
inactive: outcome [1] | Potency [4] | Potency [9] | Potency [5] | Potency [7]

CC(=O)Nc1ccc(C)cc1
inactive: outcome [1] | Potency [4] | Potency [9] | Potency [5] | Potency [6] | Potency [7]

CCCOC(=O)CCCCC(=O)OCCC
inactive: outcome [1] | outcome [2] | outcome [3] | Potency [4] | Potency [9] | Potency [5] | Potency [6] | Potency [7]

CCCCCCCCC(=O)OCC
inactive: outcome [1] | outcome [2] | outcome [3] | Potency [4] | Potency [9] | Potency [5] | Potency [6] | Potency [7]

CCOC(=O)CC#N
inactive: outcome [1] | outcome [2] | outcome [3] | Potency [4] | Potency [9] | Potency [5] | Potency [6] | Potency [7]

O=C1CC[C@H](C(=O)N2CCCCC2)N1
inactive: outcome [1] | outcome [2] | Potency [4] | Potency [7]

CC(=O)OCCCc1ccccc1
inactive: outcome [2] | outcome [3] | Potency [4] | Potency [9] | Potency [5] | Potency [7]

Cc1ccccc1C(=O)N1CC/C(=N\OS(=O)(=O)O)c2ccc(Cl)cc21
inactive: outcome [1] | outcome [2] | outcome [3] | Potency [4] | Potency [5] | Potency [6] | Potency [7]

C1CCN2C[C@@H]3C[C@@H](CN4CCCC[C@@H]34)[C@H]2C1
inactive: outcome [8] | Potency [4] | Potency [9] | Potency [5] | Potency [7]

Cc1nc(C)nc(N2C[C@@H](C)N(c3ccnc([C@@H](C)O)n3)[C@@H](C)C2)n1
inactive: outcome [1] | outcome [3] | Potency [4] | Potency [9] | Potency [6] | Potency [7]

Cc1ccc2c(c1)c1c3n2CCNC3CCC1 (centres undefined)
inactive: outcome [2] | outcome [3] | Potency [4] | Potency [9] | Potency [5]

CC(C)COC(=O)CCCCC(=O)OCC(C)C
inactive: outcome [2] | outcome [3] | Potency [4] | Potency [9] | Potency [5] | Potency [6] | Potency [7]

CCOC(=O)CCc1ccccc1
inactive: outcome [2] | outcome [3] | Potency [4] | Potency [9] | Potency [5] | Potency [7]

O=C(c1ccc2c(c1)C(=O)OC2=O)c1ccc2c(c1)C(=O)OC2=O
inactive: outcome [2] | Potency [4] | Potency [9] | Potency [5] | Potency [7]

CCN(Cc1cccc(S(=O)(=O)O)c1)c1ccccc1
inactive: outcome [1] | outcome [2] | outcome [3] | Potency [9] | Potency [5] | Potency [6] | Potency [7]

NS(=O)(=O)c1ccccc1OC(F)(F)F
inactive: outcome [8] | Potency [4] | Potency [9] | Potency [5] | Potency [7]

O=C1OC(=O)c2ccccc21
active: Potency [9] 60.8 µM
inactive: outcome [1] | outcome [2] | Potency [4] | Potency [5]

CC(C)COC(=O)/C=C/c1ccccc1
inactive: outcome [1] | outcome [2] | outcome [3] | Potency [4] | Potency [9] | Potency [5] | Potency [6] | Potency [7]
